Binding signal data for 1 sequence are collected here from PMC7862700, “An all-to-all approach to the identification of sequence-specific readers for epigenetic DNA modifications on cytosine”.

Assay in all cases: DAPPL (digital affinity profiling via proximity ligation, sequencing); 10 mM Tris-HCl pH 7.5, 50 mM NaCl, 1 mM DTT, 4% glycerol, room temperature, 30 min; GST-TFs on glutathione beads, 16-mer random dsDNA library, 0.1% formaldehyde crosslink after washing; high values mean tight binding
Common to all, as to conditions: protein: recombinant; tags: N-terminal GST; dsDNA, one strand shown

One experiment has as its target T1, ELK4 (Homo sapiens, UniProt P28324-2 1-405).
T1 sequence: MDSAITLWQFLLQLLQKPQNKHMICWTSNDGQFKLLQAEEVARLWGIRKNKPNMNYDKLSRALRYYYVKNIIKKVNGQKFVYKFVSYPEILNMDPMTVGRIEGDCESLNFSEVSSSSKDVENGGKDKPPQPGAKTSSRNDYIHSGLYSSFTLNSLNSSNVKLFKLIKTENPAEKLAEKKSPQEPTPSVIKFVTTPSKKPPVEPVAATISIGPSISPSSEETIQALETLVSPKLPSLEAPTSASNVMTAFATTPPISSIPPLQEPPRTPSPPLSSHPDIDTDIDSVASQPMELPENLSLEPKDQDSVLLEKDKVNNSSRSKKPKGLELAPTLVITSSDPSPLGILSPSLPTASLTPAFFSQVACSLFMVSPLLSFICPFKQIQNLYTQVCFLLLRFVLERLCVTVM
The method in brief: (§1)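 Human transcription factors were made in yeast as GST fusions, captured on glutathione beads and barcoded with DNA. With a tag-only sample included, the pool was incubated with 200 nmole of a random double-stranded 16-mer DNA library in Tris/NaCl/DTT/glycerol buffer at room temperature for 30 min, then crosslinked with 0.1% formaldehyde after washing, ligated by proximity, amplified and sequenced. For binding signal, each hexamer's read frequency for a factor is divided by its frequency for the tag-only sample.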

Another experiment deals with T2, ETV2 (Homo sapiens, UniProt O00321 1-342).
T2 sequence: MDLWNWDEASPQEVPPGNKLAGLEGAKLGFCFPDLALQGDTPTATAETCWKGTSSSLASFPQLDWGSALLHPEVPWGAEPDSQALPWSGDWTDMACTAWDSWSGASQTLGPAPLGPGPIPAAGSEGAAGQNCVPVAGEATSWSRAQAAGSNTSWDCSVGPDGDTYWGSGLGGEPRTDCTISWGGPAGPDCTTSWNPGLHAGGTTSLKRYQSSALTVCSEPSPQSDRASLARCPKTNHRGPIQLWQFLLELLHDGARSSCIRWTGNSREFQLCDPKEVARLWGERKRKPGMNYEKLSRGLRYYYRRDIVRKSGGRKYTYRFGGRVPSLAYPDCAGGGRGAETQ
The method in brief: as §1

For the next experiment, the target named is T3, ELF3 (Homo sapiens, UniProt P78545 1-371).
T3 sequence: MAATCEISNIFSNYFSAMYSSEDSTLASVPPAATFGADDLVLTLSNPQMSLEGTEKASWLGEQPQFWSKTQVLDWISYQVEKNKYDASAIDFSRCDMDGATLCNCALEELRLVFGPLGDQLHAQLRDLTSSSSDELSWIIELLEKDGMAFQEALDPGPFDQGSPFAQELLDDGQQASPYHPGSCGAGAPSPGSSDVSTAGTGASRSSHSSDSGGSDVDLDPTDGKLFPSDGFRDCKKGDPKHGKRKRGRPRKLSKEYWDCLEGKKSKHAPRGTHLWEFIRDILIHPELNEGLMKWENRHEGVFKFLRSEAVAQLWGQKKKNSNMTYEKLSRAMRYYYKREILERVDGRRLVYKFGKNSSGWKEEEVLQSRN
Summed up:
as §1

The target of another experiment is ETV1 (Homo sapiens, UniProt P50549 1-477). Summed up: as §1
Sequence of ETV1 (P50549 whole entry): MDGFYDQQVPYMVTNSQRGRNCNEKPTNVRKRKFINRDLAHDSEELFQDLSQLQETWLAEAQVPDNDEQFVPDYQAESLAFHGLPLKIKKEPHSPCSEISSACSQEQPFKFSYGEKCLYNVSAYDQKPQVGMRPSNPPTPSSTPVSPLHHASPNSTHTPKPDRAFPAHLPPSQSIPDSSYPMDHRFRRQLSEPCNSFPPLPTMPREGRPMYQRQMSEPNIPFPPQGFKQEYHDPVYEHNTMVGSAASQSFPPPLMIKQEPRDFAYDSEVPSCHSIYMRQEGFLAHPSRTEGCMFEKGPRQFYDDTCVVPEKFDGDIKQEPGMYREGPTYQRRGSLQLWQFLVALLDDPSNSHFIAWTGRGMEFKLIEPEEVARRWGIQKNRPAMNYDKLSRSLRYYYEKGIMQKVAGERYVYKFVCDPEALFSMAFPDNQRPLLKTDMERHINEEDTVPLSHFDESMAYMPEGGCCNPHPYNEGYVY
A further experiment deals with T4, ERF (Homo sapiens, UniProt P50548 1-548).
T4 sequence: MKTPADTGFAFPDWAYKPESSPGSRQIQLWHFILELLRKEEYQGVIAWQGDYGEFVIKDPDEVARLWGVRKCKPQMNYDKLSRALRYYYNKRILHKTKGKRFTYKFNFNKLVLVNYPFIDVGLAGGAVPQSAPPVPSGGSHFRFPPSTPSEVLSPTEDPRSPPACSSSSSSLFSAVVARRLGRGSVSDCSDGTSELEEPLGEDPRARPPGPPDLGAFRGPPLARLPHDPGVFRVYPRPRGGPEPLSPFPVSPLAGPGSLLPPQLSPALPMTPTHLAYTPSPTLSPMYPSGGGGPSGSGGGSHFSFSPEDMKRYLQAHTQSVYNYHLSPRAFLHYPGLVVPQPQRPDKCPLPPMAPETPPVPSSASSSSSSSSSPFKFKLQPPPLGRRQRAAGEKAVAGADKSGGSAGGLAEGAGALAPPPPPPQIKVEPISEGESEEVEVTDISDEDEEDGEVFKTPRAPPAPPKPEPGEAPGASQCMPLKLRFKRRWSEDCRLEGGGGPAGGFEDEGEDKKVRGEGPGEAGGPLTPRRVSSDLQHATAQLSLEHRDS
The method in brief: as §1

The next experiment has as its target T5, ETV3L (Homo sapiens, UniProt Q6ZN32 1-361).
T5 sequence: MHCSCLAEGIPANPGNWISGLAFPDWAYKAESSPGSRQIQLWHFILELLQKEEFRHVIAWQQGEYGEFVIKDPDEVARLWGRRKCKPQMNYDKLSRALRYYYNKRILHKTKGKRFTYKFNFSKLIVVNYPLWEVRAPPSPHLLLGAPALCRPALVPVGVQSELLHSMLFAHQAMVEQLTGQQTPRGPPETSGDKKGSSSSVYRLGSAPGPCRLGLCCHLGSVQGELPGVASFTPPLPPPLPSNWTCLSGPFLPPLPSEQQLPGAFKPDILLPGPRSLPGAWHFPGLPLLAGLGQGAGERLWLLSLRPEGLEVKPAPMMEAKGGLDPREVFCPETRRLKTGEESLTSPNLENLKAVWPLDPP
Summed up: as §1

For a further experiment, the target named is T6, ETS2 (Homo sapiens, UniProt P15036 1-469).
T6 sequence: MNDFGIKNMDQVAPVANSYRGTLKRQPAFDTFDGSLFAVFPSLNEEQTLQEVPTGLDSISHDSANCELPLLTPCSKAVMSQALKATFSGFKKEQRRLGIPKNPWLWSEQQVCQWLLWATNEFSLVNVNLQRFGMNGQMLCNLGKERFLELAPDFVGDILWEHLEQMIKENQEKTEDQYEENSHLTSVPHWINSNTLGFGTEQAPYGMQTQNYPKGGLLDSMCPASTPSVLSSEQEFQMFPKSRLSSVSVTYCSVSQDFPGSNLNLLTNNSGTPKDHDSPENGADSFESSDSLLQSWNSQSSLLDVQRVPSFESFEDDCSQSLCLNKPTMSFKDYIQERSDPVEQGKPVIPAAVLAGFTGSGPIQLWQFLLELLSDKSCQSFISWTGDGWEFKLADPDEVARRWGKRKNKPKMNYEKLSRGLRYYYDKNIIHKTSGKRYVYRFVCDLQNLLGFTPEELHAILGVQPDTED
Summed up:
as §1

For the next experiment, the target named is T7, ETV7 (Homo sapiens, UniProt Q9Y603 1-341).
T7 sequence: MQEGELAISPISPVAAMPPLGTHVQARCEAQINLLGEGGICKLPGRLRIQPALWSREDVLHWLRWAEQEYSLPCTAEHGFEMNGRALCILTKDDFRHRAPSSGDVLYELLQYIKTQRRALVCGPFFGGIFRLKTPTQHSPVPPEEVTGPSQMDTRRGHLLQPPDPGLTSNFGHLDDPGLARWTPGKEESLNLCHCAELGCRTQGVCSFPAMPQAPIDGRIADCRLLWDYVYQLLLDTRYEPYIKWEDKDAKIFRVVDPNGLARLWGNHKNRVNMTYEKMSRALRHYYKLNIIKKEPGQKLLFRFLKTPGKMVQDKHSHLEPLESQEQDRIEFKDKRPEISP
The method in brief:
as §1

The next experiment has as its target T8, ETV3 (Homo sapiens, UniProt P41162-2 1-143).
T8 sequence: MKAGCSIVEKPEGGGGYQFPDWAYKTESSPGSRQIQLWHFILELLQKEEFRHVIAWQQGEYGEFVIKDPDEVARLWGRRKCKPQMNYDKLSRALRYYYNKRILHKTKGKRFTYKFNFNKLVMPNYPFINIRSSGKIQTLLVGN
The method in brief:
as §1

Another experiment addresses ETV6 (Homo sapiens, UniProt P41212 1-452). The method in brief:
as §1

Sequence of ETV6 (P41212 whole entry): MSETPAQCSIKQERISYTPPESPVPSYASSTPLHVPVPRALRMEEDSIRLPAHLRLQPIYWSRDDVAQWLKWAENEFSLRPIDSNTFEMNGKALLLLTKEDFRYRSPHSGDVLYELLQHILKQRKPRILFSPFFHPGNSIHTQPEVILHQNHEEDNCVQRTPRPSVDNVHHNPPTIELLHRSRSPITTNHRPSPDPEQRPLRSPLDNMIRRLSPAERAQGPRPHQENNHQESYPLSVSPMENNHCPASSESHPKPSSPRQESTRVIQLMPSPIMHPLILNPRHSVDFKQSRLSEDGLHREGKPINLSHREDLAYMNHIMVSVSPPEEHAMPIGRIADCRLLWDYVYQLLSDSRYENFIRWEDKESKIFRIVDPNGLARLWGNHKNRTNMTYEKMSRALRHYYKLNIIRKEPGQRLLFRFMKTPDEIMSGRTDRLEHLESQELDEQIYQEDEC

With TACAGC, the binding signal is 1.02 fold enrichment (6-mer frequency, TF over GST control) with ELK4; 1.12 fold enrichment (6-mer frequency, TF over GST control) with ETV2; 1.16 fold enrichment (6-mer frequency, TF over GST control) with ELF3; 1.03 fold enrichment (6-mer frequency, TF over GST control) with ETV1; 1.16 fold enrichment (6-mer frequency, TF over GST control) in the experiment with ERF; 1.08 fold enrichment (6-mer frequency, TF over GST control) with ETV3L. The binding signal in the experiment with ETS2 was 1.1 fold enrichment (6-mer frequency, TF over GST control); with ETV7, 1.09 fold enrichment (6-mer frequency, TF over GST control); in the experiment with ETV3, 1.02 fold enrichment (6-mer frequency, TF over GST control); with ETV6 it was 1.1 fold enrichment (6-mer frequency, TF over GST control).
